# The whole screen tested about 16,000 compounds, of which about 260 (1.6%) were called active. Where a call stands in place of a potency, no number is given. About 14% were inconclusive and are not listed. Calls follow the shape of the dose curve; as a rule, active = well fitted inhibition curve with a large enough effect; inconclusive = small, poorly fitted or top-dose-only effect; inactive = no such curve, though single readings can be large or run the other way. The full list was thinned out, with actives kept by preference. The source holds several records for some structures; these can differ, active in one and inactive in another. Where a SMILES comes first, the peptide text is derived from it. Bridges are numbered along the chain shown (N, C = ends). [ ]: non-standard residue; d: D form. The star is where a group is joined. X4 = CC[C@H](C)CCCCC(=O)*; Dab = NCC[C@H](N)C(=O)O
# Target: Rap guanine nucleotide exchange factor 4 (Homo sapiens) (UniProt Q8WZA2)
# Test: Validation qHTS for antagonist of cAMP-regulated guanine nucleotide exchange factor 4 (EPAC2); also: nearly all actives have a fitted effect of over 40% in size
# Conditions: EPAC2 Rap1B BODIPY-GDP exchange, fluorescence; series mostly up to 112 µM
# Text: Principle Investigator: Xiaodong Cheng Ph.D. The University of Texas Medical Branch, […], TX MLPCN Grant: NS066510 In multi-cellular eukaryotic organisms, the effects of cAMP are transduced by two ubiquitously-expressed intracellular cAMP receptors, the classic protein kinase A/cAMP-dependent protein kinase (PKA/cAPK) and the more recently discovered exchange protein directly activated by cAMP/cAMP-regulated guanine nucleotide exchange factor (EPAC/cAMP-GEF). Both PKA and EPAC are ubiquitously expressed in all tissues, and an increase in intracellular cAMP levels will lead to the activation of both PKA and EPAC. Therefore, careful dissections of the individual role and relative contribution of EPAC and PKA within the overall cAMP signaling in various model systems are critical for further elucidating the mechanism of cAMP signaling. To date no EPAC-specific antagonists and agonist, as well as isoform-specific agonists have been reported, and developing EPAC-specific pharmacological probes to determine the physiological functions that EPAC play in the overall cAMP-mediated signaling remains a major challenge within the research field. Furthermore, identified regulators of EPAC may lead to new mechanism-based therapeutic strategies specifically targeting the EPAC / cAMP-signaling components as EPAC has been implicated to play important roles in major human pathological conditions such as diabetes, heart disease, and cancer. This qHTS will be used to screen the Molecular Libraries Small Molecule Repository (MLSMR) as a concentration-titration series using the NCGC unique quantitative screening (qHTS) platform to find activators for EPAC1. In addition, this assay will also be used as a counterscreen for the EPAC2 qHTS. This fluorescent based assay is developed and validated for EPAC1 that measures exchange using EPAC effector Rap1 complex with BODIPY-GDP, a GDP analog with a tethered fluorophores. Activators are identified by monitoring the change in fluorescence signal as the exchanged free BODIPY-GDP has a reduced fluorescence compared to Rap1-bound BODIPY-GDP. Increase in signal (activation) is the desired outcome for the EPAC1 agonist while no activity in this assay is desired for the EPAC2 agonist counterscreen. Reference: [1] de Rooij, J., Zwartkruis, F. J., Verheijen, M. H., Cool, R. H., Nijman, S. M., Wittinghofer, A., and Bos, J.L. (1998) Nature 396, 474-477.
# Briefly, three uL of reagents (100 nM EPAC2, 250 nM RAP1B-BODIPY-GDP, 50 uM GDP) were dispensed into a 1536-well Greiner black solid-bottom medium binding assay plate. Controls and test compounds (23 nL) were transferred to the plate via a Kalypsys pin tool equipped with a 1536-pin array. The plates were centrifuged at 1,000 rpm for 15 seconds followed by 5 minute incubation at room temperature. The assay plates were read at 5 minute intervals for 30 minutes in the ViewLux plate reader using 480nm excitation and 540nm emission filters. The results were normalized to the agonist positive control of 6.5 mM cAMP.
# Potency is read from the fitted curve at half-maximal effect.
# Sequence of Rap guanine nucleotide exchange factor 4 (Homo sapiens) (Q8WZA2 whole entry, looked up): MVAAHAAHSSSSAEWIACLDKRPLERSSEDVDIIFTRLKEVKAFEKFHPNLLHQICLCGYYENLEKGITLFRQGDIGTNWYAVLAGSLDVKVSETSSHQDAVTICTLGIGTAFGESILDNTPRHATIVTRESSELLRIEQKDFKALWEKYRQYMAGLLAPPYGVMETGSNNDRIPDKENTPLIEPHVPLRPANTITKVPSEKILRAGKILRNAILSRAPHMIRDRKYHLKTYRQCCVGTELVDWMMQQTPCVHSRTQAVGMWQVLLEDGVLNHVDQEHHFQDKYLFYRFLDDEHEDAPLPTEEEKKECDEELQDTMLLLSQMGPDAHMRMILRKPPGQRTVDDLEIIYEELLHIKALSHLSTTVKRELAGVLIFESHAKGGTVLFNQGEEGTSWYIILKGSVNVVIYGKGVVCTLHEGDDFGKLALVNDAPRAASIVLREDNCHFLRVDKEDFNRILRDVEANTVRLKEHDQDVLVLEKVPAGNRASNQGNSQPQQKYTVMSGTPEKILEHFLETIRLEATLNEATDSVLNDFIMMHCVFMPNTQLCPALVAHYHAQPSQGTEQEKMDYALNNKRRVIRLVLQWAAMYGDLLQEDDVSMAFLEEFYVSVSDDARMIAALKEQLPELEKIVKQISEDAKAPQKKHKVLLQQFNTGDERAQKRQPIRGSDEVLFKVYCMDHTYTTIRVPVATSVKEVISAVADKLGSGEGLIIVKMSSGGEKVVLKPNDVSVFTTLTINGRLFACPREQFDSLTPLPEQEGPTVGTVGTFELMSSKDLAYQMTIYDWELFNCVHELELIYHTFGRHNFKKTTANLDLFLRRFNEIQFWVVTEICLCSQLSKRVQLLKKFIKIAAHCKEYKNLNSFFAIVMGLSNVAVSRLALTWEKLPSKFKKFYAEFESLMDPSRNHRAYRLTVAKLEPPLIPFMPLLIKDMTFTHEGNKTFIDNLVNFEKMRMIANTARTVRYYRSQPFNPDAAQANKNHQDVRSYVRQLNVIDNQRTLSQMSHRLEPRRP
row,SMILES,Potency
1,N#C/C(=C\c1ccc(O)c(O)c1)C(=O)NCc1ccccc1,inactive
2,c1cncc(CNc2ccnc(-c3ccc4c(c3)OCO4)n2)c1,inactive
3,CC(C)c1cnc(NC(=O)Cc2ccccc2)s1,inactive
4,COCC1CCCN(Cc2ccc3c(c2)CN(C(=O)c2ccnn2C)CCO3)C1 (centres undefined),inactive
5,COc1ccc(CN2[C@@H](CC(=O)O)c3cc(F)ccc3S2(=O)=O)cc1,inactive
6,CC(=O)OCC(=O)C1CCC2C3CCC4=CC(=O)CC[C@@]4(C)C3CC[C@]12C (some centres undefined),inactive
7,Cc1nc2cnc(N3CCNCC3)nc2n(Cc2ccc(F)cc2)c1=O,inactive
8,C/C=C(/C)C(=O)OC1Cc2c(ccc3ccc(=O)oc23)OC1(C)C (centres undefined),inactive
9,N#Cc1cccc(-c2ccc3ncnc(NCc4cccs4)c3c2)c1,inactive
10,COc1ccccc1N1CCN(CCN2C(=O)c3ccccc3C(C)(C)C2=O)CC1,inactive
11,CC1(C)C=CC(=O)[C@]2(C)C1CC(=O)[C@]1(C)C2CC[C@@]2(C)C(c3ccoc3)OC(=O)C3OC321 (some centres undefined),inactive
12,Cc1cc(-c2ccnc(-n3ncc(C(=O)NCCc4ccncc4)c3C)n2)c(C)s1,inactive
13,CS(=O)(=O)NC(=O)CCC/C=C\C[C@H]1C(=O)C[C@@H](O)[C@@H]1/C=C/[C@H](O)COc1ccccc1,inactive
14,COC(=O)CC1C(C)(C)C(OC(C)=O)C2CC3=C4CC(=O)OC(c5ccoc5)[C@]4(C)CCC3[C@@]1(C)C2=O (some centres undefined),inactive
15,Cc1cccc(-c2cc(=O)c3cc(C)ccc3o2)c1,inactive
16,O=C1CCNCCN1[C@H](CO)Cc1ccccc1,inactive
17,Nc1ccccc1N,inactive
18,COc1ccc2c(c1)CCc1cnc(-n3ncc(C(=O)NCc4cccnc4)c3C3CC3)nc1-2,inactive
19,CC[C@H](C)CCCCC(=O)N[C@@H](CCN)C(=O)N[C@H](C(=O)N[C@@H](CCN)C(=O)N[C@H]1CCNC(=O)[C@@H]([C@H](C)O)NC(=O)[C@H](CCN)NC(=O)[C@H](CCN)NC(=O)[C@H](CC(C)C)NC(=O)[C@@H](CC(C)C)NC(=O)[C@H](CCN)NC1=O)[C@@H](C)O (X4-[Dab]T[Dab][Dab][Dab][dL]L[Dab][Dab][dT]; lactam 4-C),inactive
20,COc1ccc(NC(=O)N2CC3(CCN(C(=O)c4cccn4C)CC3)C2)cc1,inactive
21,CC(=O)/C(C)=N\O,inactive
22,COc1ccc(C(=O)N2CCC3(CCCN(C(c4ccccc4)c4ccccc4)C3)CC2)cc1,inactive
23,COc1ccc2[nH]cc(CCNc3ncnc4ccc(-c5ccc(C(=O)N(C)C)cc5)cc34)c2c1,inactive
24,COc1ccc(Oc2ncc3nc(C)c(=O)n(-c4ccccc4)c3n2)cc1,inactive
25,Oc1c(Cl)cc(Cl)c(Cl)c1Cc1c(O)c(Cl)cc(Cl)c1Cl,44.7 µM (active) and inactive
26,CS(=O)(=O)Nc1cccc(-c2cncnc2Nc2ccccc2)c1,inactive
27,COC(=O)N1CCC2(CCCN(c3ccncc3)C2)CC1,inactive

row,SMILES,Potency
1,COCCn1c(=O)c(-c2cccs2)nc2cncnc21,inactive
2,CN1CCN(c2ncc3nc(-c4ccc(Cl)cc4)c(=O)n(-c4ccccc4)c3n2)CC1,inactive
3,O=C1CCN(Cc2ccc([N+](=O)[O-])cc2)CCN1[C@H](CO)Cc1ccccc1,inactive
4,CC[C@H](C)CCCCC(=O)N[C@@H](CCN)C(=O)N[C@H](C(=O)N[C@@H](CCN)C(=O)N[C@H]1CCNC(=O)[C@H]([C@@H](C)O)NC(=O)[C@H](CCN)NC(=O)[C@H](CCN)NC(=O)[C@H](CC(C)C)NC(=O)[C@@H](CC(C)C)NC(=O)[C@H](CCN)NC1=O)[C@@H](C)O (X4-[Dab]T[Dab][Dab][Dab][dL]L[Dab][Dab]T; lactam 4-C),inactive
5,Cc1nc2cnc(Nc3ccccc3)nc2n(C[C@H]2CCCO2)c1=O,inactive
6,O=C(OCc1ccccc1)c1ccc(O)cc1,inactive
7,C=CC1(C)CC(=O)C2(O)C(C)(O1)C(OC(C)=O)C(O)C1C(C)(C)CCC(O)C12C (centres undefined),inactive
8,COc1ccc(CCCOC(Cn2ccnc2)c2ccc(OC)cc2)cc1 (centres undefined),inactive
9,CCCS(=O)(=O)NCc1c(C)ncc2c1CCN(C(=O)c1ccc(F)c(F)c1)C2,inactive
10,CC(=O)OCC(=O)[C@@]1(O)CCC2C3CCC4=CC(=O)CC[C@]4(C)C3C(=O)C[C@]21C (some centres undefined),inactive
11,O=c1c(-c2ccc(F)cc2)nc2cncnc2n1-c1ccccc1,inactive
12,COc1ccccc1CNc1ccnc(-c2c(C)noc2C)n1,inactive
13,Cc1nc2cnc(N3CCN(C)CC3)nc2n(C[C@H]2CCCO2)c1=O,inactive
14,Cc1cccc(CNc2ccnc(-c3cccnc3)n2)c1,inactive
15,COc1ccc(CC(N)C(=O)NC2C(O)[C@H](n3cnc4c(N(C)C)ncnc43)O[C@@H]2CO)cc1 (some centres undefined),inactive
16,COCc1c(C(=O)NC2CCCCC2)cnn1-c1nccc(-c2ccccc2OC)n1,inactive
17,CC1(C)O[C@@H]2C[C@@H]3[C@H]4C[C@@H](F)C5=CC(=O)C=C[C@]5(C)[C@@]4(F)[C@@H](O)C[C@]3(C)[C@]2(C(=O)CO)O1,inactive
18,Cc1ncc2c(c1CNS(=O)(=O)N(C)C)CCN(C(=O)c1ccccc1F)C2,inactive
19,CC(=O)O[C@H]1CC[C@@]2(C)C(=CC[C@@H]3[C@@H]2CC[C@]2(C)C(c4cccnc4)=CC[C@@H]32)C1,inactive
20,CC(C)=CCC/C(C)=C/CC/C(C)=C/CC/C(C)=C/CO,inactive
21,CCOC(=O)N1CCN(Cc2ccc3c(c2)CN(C(=O)c2cccc(-n4cccn4)c2)CCO3)CC1,inactive
22,COc1ccc(-c2nc3cnc(N(C)C)nc3n(Cc3cccs3)c2=O)cc1,inactive
23,CN(C)c1ccc(/C=C/c2c3ccccc3nc3ccccc23)cc1,inactive
24,CC(O)[C@@H](N)C(=O)O (some centres undefined),inactive
25,CC(C)c1cc(C(=O)N2CCOc3ccc(CN4CCC(Oc5cccnc5)CC4)cc3C2)n[nH]1,inactive
26,C/C=C/C=N/NC(=O)c1ccncc1,inactive
27,COc1ccc2c(c1)NC(=O)C2CC(=O)N1CCOc2c(cc(-c3cnc4ccccc4c3)cc2OC)C1 (centres undefined),inactive

# Source: PubChem BioAssay AID1645886 (National Center for Advancing Translational Sciences (NCATS), 2021)
